Source: PubChem BioAssay AID1159580 (chemical genetic matrix, 2015)
“And” between values parts separate entries of the source, which are not always exact repeats. Identical values can stand only once. Hit rate of the full screen: of about 5,500 compounds, about 2,000 (36%) were called active. Not shown: some 18% with an inconclusive outcome. Cut-off read from the data, not from the text of the source: active = normalized growth mostly below about 0.91 (no sharp cut-off); inconclusive = no clear call, values can overlap the other calls; inactive = mostly above about 0.92. This is one part of the list.

Experiment: chemical genetic growth profiling, strain panel (AID 1159580);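 note: tested at 20 µM; growth read once vehicle control cultures reached saturation at 30 °C; 1 = growth at the plate median or of vehicle wells; lower values mean less growth of the strain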
Settings: S. cerevisiae deletion strains, growth OD

Measured: normalized growth

COc1ccc2[nH]cc(CCNC(C)=O)c2c1
inactive: locus YAL013W, strain DEP1, hits give low values 1.01 | locus YAL021C, strain ccr4, hits give low values 0.977 | locus YAL026C, strain drs2, hits give low values 0.983 | locus YAL030W, strain snc1, hits give low values 0.984 | locus YAL040C, strain CLN3, hits give low values 0.996 | locus YBL061C, strain skt5, hits give low values 0.969 | locus YBR009C, strain hhf1, hits give low values 0.983 | locus YBR021W, strain FUR4, hits give low values 1.01 | locus YBR023C, strain chs3, hits give low values 0.979 | locus YBR171W, strain sec66, hits give low values 0.966 | locus YBR229C, strain ROT2, hits give low values 1.02 | locus YBR231C, strain swc5, hits give low values 0.971 | locus YBR279W, strain paf1, hits give low values 0.978 | locus YCL011C, strain gbp2, hits give low values 0.979 | locus YCL016C, strain dcc1, hits give low values 0.972 | locus YCL029C, strain bik1, hits give low values 1.02 | locus YCL061C, strain MRC1 (second series), hits give low values 1.01 | locus YCL061C, strain MRC1, hits give low values 0.984 | locus YCL069W, strain vba3, hits give low values 0.977 | locus YCR088W, strain abp1, hits give low values 0.968 | locus YDL005C, strain med2, hits give low values 0.959 | locus YDL035C, strain GPR1, hits give low values 1.01 | locus YDL040C, strain nat1, hits give low values 0.971 | locus YDL074C, strain BRE1, hits give low values 1.02 | locus YDL101C, strain DUN1, hits give low values 1.01 | locus YDL134C, strain PPH21, hits give low values 1.01 | locus YDL185W, strain tfp1, hits give low values 1.03 | locus YDL192W, strain arf1, hits give low values 1.03 | locus YDR001C, strain nth1, hits give low values 0.973 | locus YDR069C, strain doa4, hits give low values 0.958 | locus YDR101C, strain arx1, hits give low values 1.02 | locus YDR137W, strain rgp1, hits give low values 0.992 | locus YDR150W, strain NUM1, hits give low values 1 and 1.01 | locus YDR159W, strain sac3, hits give low values 0.943 | locus YDR162C, strain NBP2, hits give low values 1.02 | locus YDR195W, strain ref2 0.959 | locus YDR297W, strain sur2, hits give low values 0.967 | locus YDR318W, strain mcm21, hits give low values 1.02 | locus YDR334W, strain swr1, hits give low values 0.969 | locus YDR335W, strain msn5, hits give low values 0.977 | locus YDR363W, strain ESC2, hits give low values 0.996 | locus YDR388W, hits give low values 1.02 | locus YDR392W, strain spt3, hits give low values 0.958 | locus YDR502C, strain sam2, hits give low values 1.03 | locus YEL003W, strain gim4, hits give low values 0.974 | locus YEL037C, strain rad23, hits give low values 0.966 | locus YEL061C, strain CIN8 (second series), hits give low values 0.972 | locus YEL061C, strain CIN8, hits give low values 1 | locus YER002W, strain NOP16, hits give low values 0.999 | locus YER015W, strain faa2, hits give low values 0.981 | locus YER016W, strain bim1, hits give low values 0.975 | locus YER110C, hits give low values 1.02 | locus YER111C, strain swi4, hits give low values 0.976 | locus YER155C, strain BEM2 (second series), hits give low values 0.971 | locus YER155C, strain BEM2, hits give low values 0.998 | locus YER167W, strain BCK2, hits give low values 1.01 | locus YFR010W, strain ubp6, hits give low values 0.955 | locus YGL078C, strain dbp3, hits give low values 1.02 | locus YGL086W, strain mad1, hits give low values 1.02 | locus YGL167C, strain pmr1, hits give low values 0.96 | locus YGL173C, strain kem1, hits give low values 0.955 | locus YGL227W, strain vid30, hits give low values 0.962 | locus YGL240W, strain doc1, hits give low values 0.963 | locus YGL248W, strain PDE1, hits give low values 1.01 | locus YGL253W, strain hxk2, hits give low values 0.983 | locus YGR078C, strain PAC10, hits give low values 1.02 and 1.01 | locus YGR135W, strain pre9, hits give low values 1.03 | locus YGR229C, strain SMI1, hits give low values 1.01 | locus YGR252W, strain gcn5, hits give low values 1.05 | locus YHR013C, strain ard1, hits give low values 0.968 | locus YHR027C, strain rpn1, hits give low values 0.994 | locus YHR030C, strain SLT2, hits give low values 0.998 and 0.997 | locus YHR079C, strain IRE1 (second series), hits give low values 1.02 | locus YHR079C, strain IRE1, hits give low values 0.998 | locus YHR094C, strain hxt1, hits give low values 1.02 | locus YHR129C, strain ARP1, hits give low values 1 | locus YHR142W, strain chs7, hits give low values 0.964 | locus YHR200W, strain rpn10, hits give low values 1.03 | locus YIL066C, strain RNR3, hits give low values 1.01 | locus YIL073C, strain SPO22, hits give low values 1.08 | locus YIL125W, strain kgd1, hits give low values 1.03 | locus YIR030C, strain dcg1, hits give low values 1.03 | locus YJL092W, strain hpr5, hits give low values 0.974 | locus YJL095W, strain BCK1 (second series), hits give low values 0.971 | locus YJL095W, strain BCK1, hits give low values 1.02 | locus YJL115W, strain asf1, hits give low values 0.969 | locus YJL129C, strain trk1, hits give low values 0.967 | locus YJL134W, strain LCB3, hits give low values 1 | locus YJL154C, strain vps35, hits give low values 0.957 | locus YJL164C, strain tpk1, hits give low values 0.986 | locus YJL166W, strain qcr8, hits give low values 0.979 | locus YJL168C, strain set2, hits give low values 1.03 | locus YJL187C, strain SWE1 (second series), hits give low values 1.01 | locus YJL187C, strain SWE1, hits give low values 0.979 | locus YJR043C, strain POL32, hits give low values 0.994 | locus YJR066W, strain TOR1, hits give low values 0.941
